About 14,000 (4.5%) of roughly 310,000 compounds showed an effect of 50% or more. Effects have a minus sign here. The sample as a whole holds a higher share of strong results than the screen did.
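Also: peak tail current of the secondary pulse compared with the same well before compound.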

The target of the test is human ether-à-go-go-related gene (hERG) potassium channel (human, UniProt Q12809). Put plainly: primary screen, population patch clamp on CHO cells stably expressing hERG; higher = less effect of the substance.
Sequence of human ether-à-go-go-related gene (hERG) potassium channel (Q12809 whole entry, looked up): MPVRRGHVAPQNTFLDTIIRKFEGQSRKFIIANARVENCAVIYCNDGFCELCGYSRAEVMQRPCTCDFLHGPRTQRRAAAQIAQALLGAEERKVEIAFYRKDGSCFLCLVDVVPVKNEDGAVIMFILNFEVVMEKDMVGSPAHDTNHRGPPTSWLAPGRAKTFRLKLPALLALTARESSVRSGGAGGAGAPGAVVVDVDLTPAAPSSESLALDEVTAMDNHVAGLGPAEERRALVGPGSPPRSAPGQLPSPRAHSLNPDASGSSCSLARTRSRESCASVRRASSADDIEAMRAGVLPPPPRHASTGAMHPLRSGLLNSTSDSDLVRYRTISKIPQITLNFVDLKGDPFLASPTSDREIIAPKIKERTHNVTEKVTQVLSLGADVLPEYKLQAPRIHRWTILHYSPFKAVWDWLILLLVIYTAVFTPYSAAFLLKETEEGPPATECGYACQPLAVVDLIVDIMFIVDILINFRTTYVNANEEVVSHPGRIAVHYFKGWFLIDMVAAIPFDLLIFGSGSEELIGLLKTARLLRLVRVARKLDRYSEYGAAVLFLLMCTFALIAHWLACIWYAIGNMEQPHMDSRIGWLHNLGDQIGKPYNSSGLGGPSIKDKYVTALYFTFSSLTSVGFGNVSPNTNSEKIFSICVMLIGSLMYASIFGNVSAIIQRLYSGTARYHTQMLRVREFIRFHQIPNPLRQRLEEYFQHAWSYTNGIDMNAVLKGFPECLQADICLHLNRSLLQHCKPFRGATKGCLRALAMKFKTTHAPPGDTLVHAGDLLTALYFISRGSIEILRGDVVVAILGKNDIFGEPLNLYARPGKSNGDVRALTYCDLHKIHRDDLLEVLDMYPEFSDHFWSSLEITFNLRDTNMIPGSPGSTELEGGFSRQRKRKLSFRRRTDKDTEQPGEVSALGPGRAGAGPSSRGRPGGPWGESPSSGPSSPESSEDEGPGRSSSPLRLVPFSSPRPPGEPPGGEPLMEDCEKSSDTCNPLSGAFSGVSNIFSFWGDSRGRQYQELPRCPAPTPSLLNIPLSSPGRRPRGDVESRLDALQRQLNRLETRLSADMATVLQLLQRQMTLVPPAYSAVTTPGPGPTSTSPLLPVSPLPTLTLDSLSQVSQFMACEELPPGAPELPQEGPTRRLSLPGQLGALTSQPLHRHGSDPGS
On to `COCCCn1c(C(=O)N2CC(C)OC(C)C2)cc2c(=O)n3cccc(C)c3nc21` (centres unmarked), for which the “hERG current change (%, negative = inhibition) at 10uM” value is 0.735%. To `CN(Cc1nccs1)C(=O)C1CCC(=O)N(CCc2cccc(F)c2)C1` (centres unmarked) belongs -12.4%; to `Cc1ccc(OCCSc2nc3ccccc3n2CCC(=O)O)cc1`, 9.74%. As for `NS(=O)(=O)c1ccc(CCNC(=O)CSc2nc3ccccc3c(=O)n2CCC(=O)N2CCCCC2)cc1`, the “hERG current change (%, negative = inhibition) at 10uM” value is recorded as 19.8%.

As to `Brc1ccc2c(c1)OCCOCCOc1cc(Br)ccc1OCCOCCOCCO2`, the “hERG current change (%, negative = inhibition) at 10uM” value is -4.86%. In the case of `CSc1ccc(CN2CCN(C3CCCC3)C(CCO)C2)cc1` (centres unmarked), the “hERG current change (%, negative = inhibition) at 10uM” value is listed as -53.8%. On to `Cc1nc2ccccc2c2c1CC(C(C)(Cl)Br)O2` (centres unmarked), for which the “hERG current change (%, negative = inhibition) at 10uM” value was -61.6%.

Take `O=C(c1ccccc1-c1nc(-c2ccccc2)no1)N1CCCC1`: the “hERG current change (%, negative = inhibition) at 10uM” value was -4.86%. For the compound `C1=CCC(CN2CCNCC2)CC1.O=C(O)C(F)(F)F` (centres unmarked), the “hERG current change (%, negative = inhibition) at 10uM” value is recorded as 9.96%. The result for `Cc1ccc(CNC(=O)Cn2cccc2C(=O)c2ccccc2C)cc1` reads -7.1%.

On to `CN(C)CCCNc1ncnc2c1cnn2-c1ccccc1`, for which the “hERG current change (%, negative = inhibition) at 10uM” value was -22.8%. Turning to `Cc1ccc(-n2c(N)cc(=O)nc2SCC(=O)N2CCN(c3ccccc3)CC2)cc1`, the “hERG current change (%, negative = inhibition) at 10uM” value was found to be -0.877%. To `Cn1nnnc1NCc1ccccc1F` belongs 4.52%; to `CC1CC(C)CN(C(=O)c2ccccc2Nc2ccc(SC(F)F)cc2)C1` (centres unmarked), 0.904%; to `COc1nc(-c2ccc(Cl)cc2)nnc1C`, 2.25%. As to `O=C(CN1C(=O)C2C3c4ccccc4C(c4ccccc43)C2C1=O)Nc1cccc(C(=O)O)c1` (centres unmarked), the “hERG current change (%, negative = inhibition) at 10uM” value was found to be -10.3%. In the case of `CCCn1c(=O)c(C(=O)NCc2ccccn2)c(O)c2ccccc21`, the “hERG current change (%, negative = inhibition) at 10uM” value stood at -11.1%. Turning to `Cc1cc(C)c(C)c(S(=O)(=O)NCCN2CCOCC2)c1C`, the “hERG current change (%, negative = inhibition) at 10uM” value is reported as -9.48%. For the compound `COCCn1c(SCC(=O)N2CCN(c3ccccc3)CC2)nc2c(c1=O)SC(C)C2` (centres unmarked), the “hERG current change (%, negative = inhibition) at 10uM” value is recorded as -58.8%. Take `CCOC(=O)N1CCN(C(=O)/C(=C/c2ccc(Br)cc2)NC(=O)c2ccc(OC)cc2)CC1`: the “hERG current change (%, negative = inhibition) at 10uM” value is listed as -78.2%. Turning to `O=C(COC(=O)CNC(=O)c1ccccc1F)Nc1ccc2[nH]c(=O)[nH]c2c1`, the “hERG current change (%, negative = inhibition) at 10uM” value is on record as 10.2%. `CCOC(=O)c1c(C)[nH]c(C(=O)N/N=C/c2cc([N+](=O)[O-])ccc2O)c1C`: the “hERG current change (%, negative = inhibition) at 10uM” value was 33.7%. In the case of `O=C(N/N=C\c1ccc(F)cc1)c1cc(OCC(F)(F)F)ccc1OCC(F)(F)F`, the “hERG current change (%, negative = inhibition) at 10uM” value is reported as -21%. To `COc1ccc(OC)c(NC(=O)NCCc2cccc(Cl)c2)c1` belongs 10.1%; to `CCOC(=O)c1cnc2nc(NCc3ccc(OCc4ccccc4)cc3)[nH]n2c1=O`, 5.06%; to `CC1CC1C(=O)OCc1cc(=O)n2cc(Br)ccc2n1` (centres unmarked), -16.2%. For `CN(C(=O)c1cccc(S(=O)(=O)N2CCCCC2)c1)C1CCS(=O)(=O)C1` (centres unmarked), the “hERG current change (%, negative = inhibition) at 10uM” value is given as 2.39%. With `COc1cc(C2=NOC(C(=O)Nc3ccc(C)cc3)C2)cc(OC)c1OC` (centres unmarked), the “hERG current change (%, negative = inhibition) at 10uM” value is -4.96%.

For the compound `O=C(NP(=O)(N1CCOCC1)N1CCOCC1)C1=C(N2CCOCC2)/C(=C\c2ccccc2)CC1`, the “hERG current change (%, negative = inhibition) at 10uM” value is reported as 18.1%. In the case of `CN(C)NC1=CC(=[N+]2CCCC2)CC(C)(C)C1.[I-]`, the “hERG current change (%, negative = inhibition) at 10uM” value is on record as 14.6%. Regarding `Cc1ccc(C)n1-c1cccc(S(=O)(=O)N2CCOCC2)c1`, the “hERG current change (%, negative = inhibition) at 10uM” value came to 7.55%. As for `Cc1cc(C)c2nc(SCC(=O)NC(=O)c3cccn3C)cc(C)c2c1`, the “hERG current change (%, negative = inhibition) at 10uM” value worked out at -2.66%.

With `COCCn1c(SCC(=O)OCc2ccccc2)nc2c1c(=O)[nH]c(=O)n2C`, the “hERG current change (%, negative = inhibition) at 10uM” value is -25.6%.

On to `CCCCCCCCCC(=O)N[C@H](CN1CCOCC1)[C@H](O)c1ccccc1.Cl`, for which the “hERG current change (%, negative = inhibition) at 10uM” value is on record as -16.6%. For the compound `COc1ccc(NC(=O)c2ccco2)cc1NC(=O)c1cccc(OC(C)C)c1`, the “hERG current change (%, negative = inhibition) at 10uM” value was -96.7%. Turning to `CC(=O)Nc1ccc2c(c1)CCc1ccccc1-2`, the “hERG current change (%, negative = inhibition) at 10uM” value is reported as 15.1%. The result for `COc1ccc(-n2nc(C(=O)NCC(=O)NC3CCCCCC3)c3ccccc3c2=O)c(OC)c1` reads 11.1%; that for `O=C1c2ccccc2-c2c1cccc2C(=O)N1CCN(C(=O)c2ccco2)CC1`, -71.1%. The result for `CC(=O)Nc1ccc(NC(=O)C2CCCN2C(=O)NC2CCCCC2)cc1` (centres unmarked) reads 12.5%; that for `COC(=O)c1sc(N)c(C(=O)OC)c1CSc1nnc(-c2ccccc2Cl)n1C`, -24.5%. Consider `COc1ccc(-n2nc(C(=O)NCC(=O)N3CCN(c4ccccc4OC)CC3)c3ccccc3c2=O)cc1OC`, for which the “hERG current change (%, negative = inhibition) at 10uM” value is -34.5%. As to `Cc1ccc(C(=O)N2CCN(C(=O)c3ccco3)CC2)cc1NC(=O)c1ccco1`, the “hERG current change (%, negative = inhibition) at 10uM” value worked out at -44.1%.

Consider `O=C(COc1ccc2ccc(=O)oc2c1)NC1CCN(Cc2ccccc2)CC1`, for which the “hERG current change (%, negative = inhibition) at 10uM” value was -55.2%. For the compound `CCc1cc(CNC(=O)CC2C(=O)NCCN2Cc2ccccc2C(F)(F)F)on1` (centres unmarked), the “hERG current change (%, negative = inhibition) at 10uM” value is given as 10%.
